GALK inh = galactokinase (human) inhibition. P51570. Purified GALK, Kinase-Glo residual ATP luminescence. Potency, µM (top dose mostly 57.5 µM), without a hit: at the top dose activity change, negative = inhibition, usual class: inhibitors. 270,000 tested, 0.007% active
Target sequence (P51570 whole entry, looked up): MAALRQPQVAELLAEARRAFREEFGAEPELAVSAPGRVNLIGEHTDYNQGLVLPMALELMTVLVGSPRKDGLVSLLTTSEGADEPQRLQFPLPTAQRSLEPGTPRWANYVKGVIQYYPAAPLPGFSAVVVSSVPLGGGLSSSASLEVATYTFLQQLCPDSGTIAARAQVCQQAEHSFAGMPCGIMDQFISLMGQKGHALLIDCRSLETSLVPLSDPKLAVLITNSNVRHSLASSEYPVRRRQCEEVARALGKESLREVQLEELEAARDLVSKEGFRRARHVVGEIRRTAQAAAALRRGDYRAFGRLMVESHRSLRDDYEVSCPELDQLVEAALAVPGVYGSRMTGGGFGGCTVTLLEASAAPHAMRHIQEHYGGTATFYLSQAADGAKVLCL
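Human GALK (5 nM) with 35 uM ATP and 100 uM galactose in 20 mM HEPES pH 8.0, 5 mM MgCl2, 60 mM NaCl, 1 mM DTT, 0.01% BSA. After 1 h at room temperature, leftover ATP was read by Kinase-Glo Plus luminescence.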
rTrxR1 inhibitor = inhibitors of rat thioredoxin reductase 1. recombinant rTrxR1, NADPH fluorescence consumption, selenite substrate. Potency, µM (titrated, usually from 114 µM), inactives show at the highest dose activity change, negative = inhibition, most hits filed as inhibitors. 390,000 tested, 1% active. AID 588453; note: nearly all actives have a fitted effect of over 65% in size
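Rat TrxR1 (90 nM in the dispensed reagent) was pre-reduced with 400 uM NADPH for 5 min at room temperature, then incubated with compound for 15 min. After 400 uM selenite was added, NADPH fluorescence (Ex 340/Em 450 nm) was followed for 8 min.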
TrxR1 substrate = rat thioredoxin reductase 1 substrate activity; purified TrxR1 substrate turnover, NADPH consumption readout; Potency, µM (titrated, usually from 114 µM), inactives show at the top dose activity change, negative = substrate turnover; 390,000 tested, 0.01% active; AID 588456; note: nearly all actives have a fitted effect of over 50% in size
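Rat TrxR1, dispensed at 90 nM, was prereduced with 400 uM NADPH (final) for 5 min at ~22 deg C, then incubated with compound 15 min before 400 uM selenite. A first-read NADPH fluorescence drop versus no-compound background flagged substrates.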
NPSR antag = blocks cAMP signaling of the human neuropeptide S receptor; CHO-NPSR cells, cAMP TR-FRET, antagonist mode; Potency, µM (titrated, usually from 38.3 µM), inactives show top-dose activity change, negative = inhibition, hits mostly inhibitors; 220,000 tested, 1% active; AID 1461; note: nearly all actives have a fitted effect of over 50% in size
* hit, by the source's call; i = inactive; ? = inconclusive; . = no result given; [ ] = another dose, or the depositor's remark. Only some compounds are listed: those with a hit (about 1.2% of all), similar ones and a draw of the others. Calls come from the whole dose curve; as a rule, active = well fitted curve in the direction sought with a large enough effect; inconclusive = small, poorly fitted or top-dose-only effect, or another doubt; inactive = no such curve, though single readings can be large; an effect the other way counts as inactive or inconclusive. % is set by controls: 0 for no effect and ±100 for the full control effect; potency is the fitted concentration of half-maximal effect.

SMILES | GALK inh | rTrxR1 inhibitor | TrxR1 substrate | NPSR antag
N#CCCCN1C(=O)C(O)(CC(=O)c2ccc3c(c2)OCCO3)c2ccccc21 (stereo unspecified) | 0.6% | -3.5% | -6.7% | 5.1%[46.1 µM]
COc1ccccc1N1CCN(Cc2ccc(O)c3ncccc23)CC1 | -0.3% | -14.3% | -9.4% | 3.98µM*
CC(C)(C)n1ncc2c(=O)n(Cc3c(F)ccc(F)c3Cl)cnc21 | . | 9.3% | 1.8% | .
COc1ccc(C2Nc3cccc4cccc(c34)N2)cc1Br | 3.9% | ? | 0.1% | .
COc1ccccc1C1C(C(=O)Nc2ccccc2)=C(C)Nc2nc(-c3ccccc3)nn21 (stereo unspecified) | . | 17.4% | 1.1% | .
Cc1c(N=C2C=CC(=O)c3ccccc32)c(=O)n(-c2ccccc2)n1C | 2.5% | ? | -89.2% | 10µM*
COc1ccccc1C(c1c(N)n(C)c(=O)n(C)c1=O)C(C)[N+](=O)[O-] (stereo unspecified) | 3.7% | -2.5% | 5.4% | 4.4%
O=C1CNC(=O)/C1=C/c1ccc(Br)cc1 | 3.0% | 23.1%[11.4 µM] | -18.4%[11.4 µM] | 44.6%
CC(=O)c1sc(N/N=C2\CC3CC2C(C)C3(C)C)nc1C (stereo unspecified) | -2.3% | 11.2µM* | -6.1% | 57.2%
COc1ccc(C(=O)N(c2ccc(C)cc2)S(=O)(=O)c2ccc(C)cc2)cc1 | . | 22.5%[57.1 µM] | 0.2%[57.1 µM] | .
CN(C)c1ccc(CN(CC2CCCO2)C(=O)COc2ccc(Cl)cc2)cc1 (stereo unspecified) | . | 17.8% | 3.3% | .
Cn1c(=O)[nH]c(=O)c2c1nc(Br)n2C/C=N/NC(=O)c1ccccc1 | -2.1% | 15.7%[57.1 µM] | 1.5%[57.1 µM] | -26.3%
Cc1ccc(S(=O)(=O)N2CCN(c3nc(-n4ccnn4)nc4ccccc34)CC2)cc1 | . | 0.1% | 4.6% | .
CCN(CC)S(=O)(=O)c1cc([N+](=O)[O-])ccc1NNC(=O)Nc1ccc(Cl)c(Cl)c1 | -1.6% | -3.3% | -6.3% | 10µM*
CCOC(=O)Cc1csc(NC(=O)NC2(C(F)(F)F)Oc3ccc(Cl)cc3O2)n1 (stereo unspecified) | 0.0% | 8.91µM* | 8.0%[57.1 µM] | -14.8%[46.1 µM]
CCOc1cc(-c2ccc(OC(=O)c3ccc(OC)cc3)c(OC)c2)cc(=O)c2c(C)oc(C)c12 | . | 35.5µM* | -2.9% | .
COc1ccc([C@H]2[C@H](C(=O)OC(C)(C)C)N3N=Cc4ccccc4C3C23C(=O)c2ccccc2C3=O)cc1OC (stereo partly specified) | 2.6% | ? | -7.0% | 7.94µM*
CCOC(=O)/C=C/C(=O)OCC(=O)Nc1cccc(Cl)c1Cl | -0.2% | 14.1µM* | 1.1% | 18.5%
Cc1ccc(C(=O)Nc2nnc(SCc3cc(=O)n4ccc(C)cc4n3)s2)cc1 | . | 1.8%[57.1 µM] | 0.8%[57.1 µM] | .
NC1=NC[C@H](Cc2ccc(O)cc2)N1CC1CCCCC1 | -3.2% | 10.1%[57.1 µM] | 8.1%[57.1 µM] | 2.9%
Cc1[nH]c2ccccc2c1C(c1ccccn1)N1CCC(C(N)=O)CC1 (stereo unspecified) | 2.3% | 1.58µM* | 5.5% | -2.5%[46.1 µM]
COC(=O)C1=C(C)N=c2s/c(=C3\C(=O)Nc4ccccc43)c(=O)n2C1c1ccccc1 (stereo unspecified) | 0.5% | . | . | -4.2%[46.1 µM]
O=C(O)c1cc(-c2cccnc2)nc2ccc(Br)cc12 | 0.1% | 15.8% | 4.0% | 5.01µM*
CC1CC=CC2C1C(=O)N(Cc1ccccc1)C2c1ccoc1 (stereo unspecified) | . | ? | -4.1% | .
COc1ccc(-c2nnc(SCC(=O)Nc3cccc(C(F)(F)F)c3)nc2-c2ccc(OC)cc2)cc1 | . | 0.3%[57.1 µM] | -8.3%[57.1 µM] | .
SMILES | GALK inh | rTrxR1 inhibitor | TrxR1 substrate | NPSR antag
CCC/C=C1\CCCOC(C(=O)NCc2ccc(C)o2)(C(F)(F)F)C1 (stereo unspecified) | . | ? | -1.2% | .
CC1=C/C(=N\OS(=O)(=O)c2ccccc2)C(C(C)C)=CC1=O | 1.3% | ? | -13.1% | 10µM*
CC1=C(C)/C(=N/OC(=O)c2cccc([N+](=O)[O-])c2)C=CC1=O | -1.0% | 8.91µM* | -6.4% | ?
O=C(Nc1ccc(OC(F)F)cc1)c1nc(S(=O)(=O)Cc2ccccc2F)ncc1Cl | . | 3.55µM* | 1.2% | .
O=C(/C(N=Nc1cccc([N+](=O)[O-])c1)=C(/O)c1ccc(Br)cc1)C(F)(F)F | -1.2% | . | . | 6.31µM*
CCC(=O)N1CCc2cc(Br)cc(S(=O)(=O)N3CCCC(C(=O)Nc4ccc(OC)cc4OC)C3)c21 (stereo unspecified) | . | 16.0% | 3.0% | .
Cn1nc(-c2ccc(Cl)cc2)c2cc(C(=O)NCCCN3CCCC3)sc21 | -0.1% | 14.4% | 52.9% | 10µM*
CCOc1ccc(CN(C)C(=O)CCl)cc1 | 0.2% | 17.8µM* | 12.9%[57.1 µM] | -13.6%
Cc1ccc2[nH]c(=O)c(CN(Cc3ccco3)S(=O)(=O)c3c(C)ccc4nsnc34)cc2c1 | -0.4% | 28.2µM* | 12.6% | ?
O=c1ccc2ccc(O)cc2o1 | . | 79.4µM* | i | .

Screening data from PubChem.
